Consider 16 compounds from PubChem BioAssay (NCATS).

Results filed as inconclusive are left out. A number with no mark means an inactive call. The source made the active and inactive calls. Calls come from the whole dose curve; as a rule, active = well fitted curve in the direction sought with a large enough effect; inconclusive = small, poorly fitted or top-dose-only effect, or another doubt; inactive = no such curve, though single readings can be large; an effect the other way counts as inactive or inconclusive.

For one assay, the target named is Furin (Homo sapiens) (UniProt P09958). As to the kind of experiment: Furin counterscreen qHTS for Zika virus inhibitors (AID 1347149).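 For activity change, negative = inhibition: purified recombinant full-length human furin enzyme at 5 nM; fluorescence gain from furin cutting a BOC-RVRR-AMC peptide substrate over 15 min; top concentration of the series differs between compounds; plate controls were no-inhibitor control for no effect and no-enzyme control for full effect.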 Note: nearly all actives have a fitted effect of over 70% in size. Note: potency is the fitted concentration of half-maximal effect. In short, it runs like this: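 Counterscreen measures cleavage of 2 microM BOC-RVRR-AMC, below its ~15 microM Km, by 5 nM full-length human furin at pH 7.0 after a 15-min compound preincubation. Inhibition derives from the 15-min fluorescence increase at 37C.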
On the technique in general: The purpose of a counterscreen is to sort out artefacts and off-target activity.

Assay [1] can be described thus: Confirmatory screen GU Rhodamine qHTS for Zika virus inhibitors qHTS (AID 1347157).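 For activity change, negative = inhibition: plate controls were no-inhibitor wells for no effect and no-enzyme wells for full effect.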 Note: nearly all actives have a fitted effect of over 70% in size. Note: potency is the fitted concentration of half-maximal effect. The method in brief:
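A qHTS format was used, with compound concentrations ranging up to 114 microM. Each compound was preincubated with 25 nM NS2B-NS3 protease, and the substrate was then added at 1.5 microM. Curves were fitted with a 4-parameter Hill model.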

Assay [2] can be described thus: Confirmatory screen NINDS Rhodamine qHTS for Zika virus inhibitors (AID 1347161).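 For activity change, negative = inhibition: purified Zika NS2B-NS3 protease with linked NS2B cofactor domain and Rhodamine110 peptide substrate; series mostly up to about 110 µM; plate controls were no-inhibitor control for no effect and no-enzyme control for full effect.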 Note: nearly all actives have a fitted effect of over 60% in size. Note: potency is the fitted concentration of half-maximal effect. The method in brief:
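Rhodamine110-peptide cleavage (1.5 µM substrate) by 25 nM linked NS2B-NS3 enzyme at pH 8.0 (Tris, Tween 20), after 15 min RT preincubation with compounds; 15-min fluorescence change normalized to controls and Hill-fitted.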

The nature of assay [3]: Tertiary RLuc qRT-PCR qHTS assay for Zika virus inhibitors (AID 1347169). Note: top concentration of the series differs between compounds; % is set by controls: 0 for no effect and ±100 for the full control effect; nearly all actives have a fitted effect of over 55% in size. The method in brief:
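Vero, 1,000 cells/well, o/n 37 C; cpd pinned in DMSO; ZIKV-RLuc Cambodian, MOI 1-2, 48-72 h 37 C; live-cell RLuc substrate, lum read at 1-1.5 h.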

Assay [4] can be described thus: ZIKV-mCherry secondary qHTS for Zika virus inhibitors (AID 1347158). Note: top concentration of the series differs between compounds. The method in brief:
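Compounds were tested in Vero monkey kidney cells infected with recombinant mCherry-expressing Zika virus at MOI 1 for 48-72 h at 37 °C. Fixed cells were nuclear-stained and imaged, and infection rate was taken as the fraction of mCherry-positive cells.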
In general terms: qHTS replaces the single test concentration by a dilution series.

Assay [5] concerns Zika virus NS2B-NS3 protease (linked construct). As to the kind of experiment: 384 well plate NINDS Rhodamine confirmatory qHTS for Zika virus inhibitors (AID 1347164).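 Note: fluorescence from protease cleavage of Ac-LKRR-rhodamine 110 substrate; potency is the fitted concentration of half-maximal effect; nearly all actives have a fitted effect of over 65% in size.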 The method in brief:
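Enzyme (final 5/30/60 nM) + cpd (DMSO), ~15 min; add Ac-LKRR-Rd 10 microM final; 25 min RT, dark; FI ex 485/em 538; normalized to no-enzyme, no-inhibitor ctrls; aprotinin intraplate ctrl.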

For assay [6], the system named is Zika virus NS2B-NS3 protease (linked). As to the kind of experiment: 384 well plate NINDS AMC confirmatory qHTS for Zika virus inhibitors (AID 1347163).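 For activity change, negative = inhibition: linked protease at 5 30 or 60 nM final depending on run; fluorescence of AMC released from Ac-VKTGKR-AMC peptide cleaved by the protease; top concentration of the series differs between compounds; 0% = no-inhibitor control and -100% = no-enzyme control.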 Note: nearly all actives have a fitted effect of over 50% in size. Note: potency is the fitted concentration of half-maximal effect. The method in brief: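 Fluorescence at 355/460 nm was read after 25 minutes of cleavage of 30 microM Ac-VKTGKR-AMC at room temperature, in the dark. Before substrate addition, compounds (up to 1 mM final) sat ~15 minutes with 5, 30 or 60 nM linked protease. Signals were normalized to no-enzyme and no-inhibitor wells.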

For assay [7], the target named is Rap guanine nucleotide exchange factor 3 (Homo sapiens) (UniProt O95398). As to the kind of experiment: Confirmatory qHTS for agonist of cAMP-regulated guanine nucleotide exchange factor 3 (EPAC1) (AID 1645881).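 Note: EPAC1 catalysed release of BODIPY-GDP from Rap1B seen as fluorescence loss; 100% = effect of cAMP agonist control; nearly all actives have a fitted effect of over 75% in size.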
Assay [8] addresses Rap guanine nucleotide exchange factor 4 (Homo sapiens) (UniProt Q8WZA2). As to the kind of experiment: Confirmatory qHTS for agonist of cAMP-regulated guanine nucleotide exchange factor 4 (EPAC2) (AID 1645884).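 Note: nucleotide exchange releases bodipy-GDP from Rap1 and this lowers its fluorescence; % is set by controls: 0 for no effect and ±100 for the full control effect; nearly all actives have a fitted effect of over 65% in size.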
The target is the same in assay [9]. As to the kind of experiment: Confirmatory qHTS for antagonist of cAMP-regulated guanine nucleotide exchange factor 4 (EPAC2) (AID 1645885). Note: % is set by controls: 0 for no effect and ±100 for the full control effect; nearly all actives have a fitted effect of over 25% in size.
The target in assay [10] is Rap guanine nucleotide exchange factor 3 (Homo sapiens) (UniProt O95398). As to the kind of experiment: Counterscreen qHTS for agonist of cAMP-regulated guanine nucleotide exchange factor 3 (EPAC1) (AID 1645889). Note: % of control where 0% means no effect; nearly all actives have a fitted effect of over 40% in size. In short, it runs like this: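 Rap1B-BODIPY-GDP 250 nM + GDP 50 uM; cpds 7-pt, final 9.74 nM–152 uM (activator mode) or from 7.32 nM upwards (inhibitor mode); RT; FI 480/540 nm at 5 and 30 min, then ± cAMP, reread.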

Furin (Homo sapiens), sequence (P09958 whole entry, looked up): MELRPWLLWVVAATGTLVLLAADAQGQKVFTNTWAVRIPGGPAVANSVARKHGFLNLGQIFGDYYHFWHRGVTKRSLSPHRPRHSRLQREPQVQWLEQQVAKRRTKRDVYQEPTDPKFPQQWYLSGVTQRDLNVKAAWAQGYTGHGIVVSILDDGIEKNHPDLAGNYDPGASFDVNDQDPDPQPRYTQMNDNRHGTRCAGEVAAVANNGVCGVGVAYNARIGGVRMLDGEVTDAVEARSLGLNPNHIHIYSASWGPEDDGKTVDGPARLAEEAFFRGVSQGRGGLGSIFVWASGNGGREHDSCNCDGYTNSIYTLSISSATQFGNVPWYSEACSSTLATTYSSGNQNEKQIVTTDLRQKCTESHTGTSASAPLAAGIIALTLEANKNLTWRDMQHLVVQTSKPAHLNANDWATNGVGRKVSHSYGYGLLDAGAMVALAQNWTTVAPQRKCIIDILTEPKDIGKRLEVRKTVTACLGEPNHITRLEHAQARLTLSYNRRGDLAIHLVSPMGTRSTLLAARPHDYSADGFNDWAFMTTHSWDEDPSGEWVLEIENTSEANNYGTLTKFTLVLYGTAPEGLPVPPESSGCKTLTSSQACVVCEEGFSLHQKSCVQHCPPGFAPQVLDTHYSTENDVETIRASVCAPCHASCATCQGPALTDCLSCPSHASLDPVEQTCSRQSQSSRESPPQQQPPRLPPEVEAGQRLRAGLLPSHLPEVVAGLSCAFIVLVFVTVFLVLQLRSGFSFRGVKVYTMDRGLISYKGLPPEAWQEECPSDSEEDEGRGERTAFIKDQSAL
Rap guanine nucleotide exchange factor 4 (Homo sapiens), sequence (Q8WZA2 whole entry, looked up): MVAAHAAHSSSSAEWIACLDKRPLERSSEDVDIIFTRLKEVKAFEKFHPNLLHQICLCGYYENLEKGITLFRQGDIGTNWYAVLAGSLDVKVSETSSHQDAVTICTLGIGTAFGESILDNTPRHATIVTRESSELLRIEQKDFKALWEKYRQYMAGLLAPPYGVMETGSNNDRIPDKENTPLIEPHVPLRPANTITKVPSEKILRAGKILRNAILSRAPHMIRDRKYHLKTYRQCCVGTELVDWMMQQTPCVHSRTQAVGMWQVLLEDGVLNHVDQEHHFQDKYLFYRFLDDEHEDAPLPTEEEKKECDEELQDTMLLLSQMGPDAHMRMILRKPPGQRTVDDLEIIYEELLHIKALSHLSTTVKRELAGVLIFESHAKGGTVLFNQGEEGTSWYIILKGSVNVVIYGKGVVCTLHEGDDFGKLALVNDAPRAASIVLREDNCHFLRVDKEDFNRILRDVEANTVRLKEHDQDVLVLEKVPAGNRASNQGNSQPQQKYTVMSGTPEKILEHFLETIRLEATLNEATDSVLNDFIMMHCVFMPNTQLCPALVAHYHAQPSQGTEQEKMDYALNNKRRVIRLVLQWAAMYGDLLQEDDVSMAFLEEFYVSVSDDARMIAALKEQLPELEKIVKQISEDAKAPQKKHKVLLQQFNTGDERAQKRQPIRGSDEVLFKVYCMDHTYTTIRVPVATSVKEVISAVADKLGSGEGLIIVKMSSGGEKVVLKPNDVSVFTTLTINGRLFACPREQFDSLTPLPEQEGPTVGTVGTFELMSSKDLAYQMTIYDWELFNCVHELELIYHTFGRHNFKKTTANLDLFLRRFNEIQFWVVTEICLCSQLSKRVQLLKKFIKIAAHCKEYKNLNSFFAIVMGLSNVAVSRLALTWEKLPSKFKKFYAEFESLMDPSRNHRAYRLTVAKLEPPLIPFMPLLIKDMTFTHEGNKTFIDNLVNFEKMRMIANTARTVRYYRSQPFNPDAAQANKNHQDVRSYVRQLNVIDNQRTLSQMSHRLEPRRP
Rap guanine nucleotide exchange factor 3 (Homo sapiens), sequence (O95398 whole entry, looked up): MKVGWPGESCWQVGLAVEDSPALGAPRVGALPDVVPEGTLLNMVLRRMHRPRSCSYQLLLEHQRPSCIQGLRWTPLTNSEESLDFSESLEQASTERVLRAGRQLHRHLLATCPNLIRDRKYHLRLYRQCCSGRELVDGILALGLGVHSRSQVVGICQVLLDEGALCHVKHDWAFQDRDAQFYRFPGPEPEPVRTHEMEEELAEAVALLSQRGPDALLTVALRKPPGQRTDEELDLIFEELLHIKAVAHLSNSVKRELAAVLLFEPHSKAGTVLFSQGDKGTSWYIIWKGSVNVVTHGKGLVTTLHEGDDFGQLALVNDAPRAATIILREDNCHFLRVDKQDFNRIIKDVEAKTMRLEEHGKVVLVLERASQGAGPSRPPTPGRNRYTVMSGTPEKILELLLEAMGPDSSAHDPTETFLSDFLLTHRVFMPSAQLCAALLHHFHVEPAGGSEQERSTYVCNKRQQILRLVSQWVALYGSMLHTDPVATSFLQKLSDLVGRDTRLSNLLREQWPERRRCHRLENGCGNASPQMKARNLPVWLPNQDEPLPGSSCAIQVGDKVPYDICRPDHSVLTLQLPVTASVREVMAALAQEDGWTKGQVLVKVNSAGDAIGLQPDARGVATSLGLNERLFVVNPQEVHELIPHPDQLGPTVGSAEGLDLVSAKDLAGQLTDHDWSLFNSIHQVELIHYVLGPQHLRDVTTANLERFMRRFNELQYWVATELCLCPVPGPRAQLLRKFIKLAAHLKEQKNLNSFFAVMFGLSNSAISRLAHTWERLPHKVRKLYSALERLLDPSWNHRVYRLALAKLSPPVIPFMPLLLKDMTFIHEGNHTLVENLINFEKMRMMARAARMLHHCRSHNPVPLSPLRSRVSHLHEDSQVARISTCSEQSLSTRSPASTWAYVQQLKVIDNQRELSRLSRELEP

`O=C(Nc1ccc(-c2nc3ccccc3s2)c(O)c1)c1ccc(Br)cc1`: the Potency result (in the assay with Furin (Homo sapiens); in [1]; in assay [2]; in [3]) was “inactive” in each case.
In the case of `O=C(Nc1cccc(C(=O)OCc2cc(=O)n3nc(C4CC4)sc3n2)c1)c1cccc(F)c1`, the Potency was 41.8 µM (active) with Furin (Homo sapiens), 50.1 µM (active) in assay [1], 25.1 µM (active) in assay [2] and 17.8 µM (active) in assay [5]. The Potency result in assay [4] and in assay [3] was “inactive” in each case.
Consider `O=C(O)Cn1nnc(-c2ccc(OCc3cccc(C(F)(F)F)c3)cc2)n1`, for which the Potency result (with Furin (Homo sapiens); in [4]; in assay [3]) was “inactive” throughout. The figures for the Potency in assay [1], in assay [2] and in [5] were 25.1 µM (active), 8.91 µM (active) and 112 µM (active), respectively.
In the case of `O=C(CSc1ncccc1C(=O)Oc1ccccc1Cl)Nc1ccccc1Cl`, the Potency result (with Furin (Homo sapiens); in assay [1]; in [2]; in assay [3]) was “inactive” each time.
As for `CCOC(=O)c1ccc(NC(=O)c2ccc3c(c2)CCN3S(=O)(=O)c2ccc(Cl)cc2)cc1`, the Potency result (in the assay with Furin (Homo sapiens); in [1]; in assay [2]) was “inactive” each time.
With `O=C(O)c1ccc(NS(=O)(=O)c2ccc(Cl)c(C(=O)Nc3ccccc3)c2)cc1`, the Potency entry (with Furin (Homo sapiens); in assay [1]; in assay [2]; in [3]) was “inactive” each time.
For the compound `Cc1c(Cl)cccc1NS(=O)(=O)c1ccc(NS(=O)(=O)c2ccc3c(c2)OCCO3)cc1`, in the assay with Furin (Homo sapiens), the Potency result was “inactive”. Also, the Potency was 44.7 µM (active) in [1], 25.1 µM (active) in assay [2], 141 µM (active) in assay [6] and 39.8 µM (active) in assay [5].
Take `Cc1cc(NC(=O)c2ccc(Cl)c(Cl)c2)ccc1-c1cc2ccccc2oc1=O`: the Potency in the assay with Furin (Homo sapiens) is 66.3 µM (active); in [1], 44.7 µM (active); in [2], 31.6 µM (active). The Potency result in assay [6] and in assay [3] was “inactive” throughout.
With `O=C(O)CCc1ccc(-c2ccc(Cl)cc2)n1-c1cccc(C(F)(F)F)c1`, the Potency result (with Furin (Homo sapiens); in assay [10]) was “inactive” in each case. The results for the Potency in assay [1], in assay [2] and in [5] were 7.08 µM (active), 11.2 µM (active) and 44.7 µM (active), respectively. Also, the result in assay [7] and in assay [8] was inactive. In assay [9], the activity change, negative = inhibition was 25.6% [at 12.7 µM].
Turning to `Cc1cn2c(=O)cc(COC(=O)c3ccc(NC(=O)c4ccc(C(C)(C)C)cc4)cc3)nc2s1`, the Potency with Furin (Homo sapiens) is 46.9 µM (active). Further, the Potency result in assay [1] and in [2] was “inactive” in each case.
With `COc1ccc(S(=O)(=O)c2c(Nc3c(C)cccc3C)sc(C(=O)c3ccc4c(c3)OCO4)c2N)cc1`, the Potency in the assay with Furin (Homo sapiens) was 23.5 µM (active). The Potency entry in assay [1] and in assay [2] was “inactive” each time.
As for `Cc1csc2nc(COC(=O)c3ccc(NC(=O)c4ccccc4Br)cc3)cc(=O)n12`, the Potency in the assay with Furin (Homo sapiens) is 59.1 µM (active). The Potency result in [1] and in assay [2] was “inactive” each time.
`O=S(=O)(Nc1ccc(Cl)cc1)c1ccc(NS(=O)(=O)c2ccc3c(c2)OCCO3)cc1`: in the assay with Furin (Homo sapiens), the Potency entry is “inactive”. Besides, the Potency is 44.7 µM (active) in assay [1], 35.5 µM (active) in [2] and 31.6 µM (active) in assay [5].
As to `O=c1oc2cc(O)ccc2cc1-c1nc(-c2ccc(Cl)c(Cl)c2)cs1`, the Potency result (in the assay with Furin (Homo sapiens); in assay [4]; in assay [6]; in assay [3]) was “inactive” each time. Moreover, the Potency in assay [1] was 11.2 µM (active).
As to `O=C(O)c1ccc(C2Nc3ccccc3-c3nnc(SCc4ccc(Cl)cc4)nc3O2)cc1` (stereo not given), the Potency result (with Furin (Homo sapiens); in assay [4]; in [3]) was “inactive” throughout. Also, the Potency in assay [1] was 20 µM (active); in assay [6], 316 µM (active); in assay [5] it was 89.1 µM (active).
With `COc1cc(C2Nc3ccccc3-c3nnc(SCc4ccc(Cl)cc4)nc3O2)ccc1OCC(=O)O` (stereo not given), the Potency result (with Furin (Homo sapiens); in [4]; in assay [3]) was “inactive” in each case. In addition, the results for the Potency in assay [1], in assay [6] and in assay [5] were 28.2 µM (active), 282 µM (active) and 79.4 µM (active), respectively.
